Source: PubChem
BoNT-F LC inh = inhibitors of Botulinum neurotoxin F light chain protease. hit rate 0.22% among 360,000. Multiplex microsphere protease cleavage assay, flow cytometry. inhibition, % at 10 µM; in the data active = inhibition above about 35%, passing the limit was not always enough; inconclusive = no clear call, values can overlap the other calls
Autofluor counter = counter-screen for toxin protease inhibitors: compound fluorescence; compound autofluorescence counterscreen, microsphere flow cytometry; hits give high values; fluorescence intensity (test concentration not listed); hit rate 3.1% among 360,000; AID 624483; in the data active = fluorescence intensity above about 16000; inconclusive = no clear call, values can overlap the other calls
BoNT A protease = inhibitors of Botulinum neurotoxin A light chain protease; AID 588499; inhibition, % at 10 µM; hit rate 0.17% among 360,000; multiplex microsphere protease substrate cleavage, flow cytometry
Anthrax LF inh2 = anthrax lethal factor protease inhibition; inhibition, % at 10 µM; multiplex microsphere protease cleavage assay, LF; hit rate 0.12% among 360,000
Target sequence (P15917 whole entry, looked up): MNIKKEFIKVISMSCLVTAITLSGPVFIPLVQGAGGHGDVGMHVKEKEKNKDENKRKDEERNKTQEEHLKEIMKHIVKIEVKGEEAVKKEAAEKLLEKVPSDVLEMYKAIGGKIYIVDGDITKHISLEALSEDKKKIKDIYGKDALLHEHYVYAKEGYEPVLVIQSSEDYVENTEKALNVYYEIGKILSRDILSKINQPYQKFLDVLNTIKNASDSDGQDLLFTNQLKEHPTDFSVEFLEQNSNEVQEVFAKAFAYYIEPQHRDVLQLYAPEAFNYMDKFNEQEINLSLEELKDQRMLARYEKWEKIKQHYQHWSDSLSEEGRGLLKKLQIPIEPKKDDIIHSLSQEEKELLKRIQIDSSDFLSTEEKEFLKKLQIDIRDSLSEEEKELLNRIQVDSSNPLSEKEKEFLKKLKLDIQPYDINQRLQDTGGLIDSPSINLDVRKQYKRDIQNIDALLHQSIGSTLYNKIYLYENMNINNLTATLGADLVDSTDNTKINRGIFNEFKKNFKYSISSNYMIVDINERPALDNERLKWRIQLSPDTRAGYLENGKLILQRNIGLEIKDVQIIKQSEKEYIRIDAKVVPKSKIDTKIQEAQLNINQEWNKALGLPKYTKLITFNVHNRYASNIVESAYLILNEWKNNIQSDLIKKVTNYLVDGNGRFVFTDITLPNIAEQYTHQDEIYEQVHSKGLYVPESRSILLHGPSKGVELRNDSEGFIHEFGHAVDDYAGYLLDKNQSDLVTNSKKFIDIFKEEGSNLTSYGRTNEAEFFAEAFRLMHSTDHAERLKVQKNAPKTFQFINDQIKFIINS
MazF activator = increases E. coli MazEF RNase cleavage of RNA. P0AE70. FAM/BHQ RNA-DNA oligo cleavage fluorescence, 5 h. activation, % at 20 µM. hit rate 0.32% among 350,000. AID 504720; in the data active = activation above about 50%
A number is an active result; - = inactive; ? = inconclusive; . = not tested or not shown. Sampled rows, rich in hits. Any-hit rate of the full collection: about 3.7%. Rule as the data show it, unless noted: active = inhibition above about 30%; inconclusive = no clear call, values can overlap the other calls; inactive = below that.

SMILES | BoNT-F LC inh | Autofluor counter | BoNT A protease | Anthrax LF inh2 | MazF activator
Fc1ccccc1OCCSc1nnnn1-c1ccccc1 | - | 20510 | - | - | -
C=CCNC(=O)CCCCCNS(=O)(=O)c1ccc(OC)cc1 | - | 23119 | - | - | -
CCOC(=O)CCc1c(C)c(C#N)c2nc3ccccc3n2c1-n1ccnc1 | - | - | - | - | -
O=C1C2C3C=CC(C3)C2C(=O)N1c1cccc(N2C(=O)C3C4C=CC(C4)C3C2=O)n1 (stereo not given) | - | 22915 | - | - | -
COc1ccc(NC(=O)C2c3ccccc3OCC(=O)N2Cc2ccc3c(c2)OCO3)cc1 (stereo not given) | - | - | - | - | .
CCOC(=O)c1cc2c(C)n(-c3ccc(OCC)cc3)c(C)c2cc(C(=O)OCC)c1=O | - | - | - | - | -
CC#CCCCC(=O)Nc1cc(OC)nc(OC)n1 | - | 22745 | - | - | -
COc1ccc(CN(C)C(=O)c2cccc(Oc3ccccc3)c2)c(OC)c1OC | - | - | - | - | 54.9
O=C(Nc1ccnc(-c2cccnc2)n1)c1ccccc1Cl | - | - | - | - | -
CC1=CN2C(=NC(=O)CC2(C)C(=O)N(CC(=O)NC2CCCC2)Cc2ccc(Cl)cc2)C=C1 (stereo not given) | - | - | - | - | -
CCc1sc(C(=O)NC)cc1Br | - | 20040 | - | - | -
O=C(Nc1ccc(F)c(Cl)c1)c1cc(C2CCCN(C(=O)c3cccs3)C2)on1 (stereo not given) | - | - | - | - | .
Cc1cccc(C(=O)Nc2cccnc2Cl)c1 | - | - | 65.8 | - | -
Cc1ccccc1Cn1cccc1/C=C1/C(=N)N2C=CSC2=NC1=O | - | - | - | - | 163.6
COc1ccc(C2c3c4c(n(C)c3CCN2C)CCN(C)C4c2ccc(OC)cc2)cc1 (stereo not given) | - | 16735 | - | - | -
Cc1ccc2nc(CSc3nc(C)cc(C)c3C#N)[nH]c2c1 | - | 21126 | - | - | -
COc1ccc(-c2cnc3c(NC(C)=O)cc(-c4ccc(S(C)(=O)=O)cc4)cn23)cc1OC | - | - | - | - | .
CC(COc1cccc2ccccc12)CN1CCN(C)CC1 (stereo not given) | - | 24009 | - | - | -
CN1CCN(c2nc(N(C)C)oc(=O)c2C#N)CC1 | - | 22716 | - | - | -
CCC(=O)c1cc2c(C)cc(=O)oc2c(C)c1OC | - | 22529 | - | - | -
CN(C)c1ccc(C=C2C=Cc3ccccc32)cc1 | - | - | - | - | 97.6
CSCCC(NC(=O)c1ccccc1Cl)C(=O)OCC(=O)N1CCCC1=O (stereo not given) | - | ? | - | - | -
O=C(CCS(=O)(=O)c1ccc(Br)s1)NCc1ccc2c(c1)OCO2 | - | 22950 | ? | - | -
CC(C)C(c1nnnn1C1CCCC1)N(C)C1CCCCC1 (stereo not given) | - | 20923 | ? | - | -
COc1ccc(-c2nc(C3CCCCC3)no2)cc1OC | - | 22056 | - | - | -
SMILES | BoNT-F LC inh | Autofluor counter | BoNT A protease | Anthrax LF inh2 | MazF activator
N#CC1(C#N)OC12CCS(=O)(=O)c1ccccc12 (stereo not given) | - | - | - | - | -
O[C@H]1C[C@H](c2ccc(Cl)cc2)N(Cc2cccs2)C[C@@H]1n1cc(-c2ccc(F)cc2)nn1 | - | - | - | - | -
COc1ccc(N2CCN(S(=O)(=O)c3ccc(Cl)c(C(F)(F)F)c3)CC2)cc1 | - | - | - | - | -
Cc1c(OC(C)C(=O)N2C[C@H]3C[C@@H](C2)c2cccc(=O)n2C3)ccc2c3c(c(=O)oc12)CCC3 (stereo not given in full) | - | - | - | - | -
CCCCNC(=O)c1c(N)[nH]c(C(=O)c2ccccc2)c1-c1ccc(Cl)cc1 | - | - | - | - | .
CCOC(=O)CNC(=O)CSc1nc2sc(C)c(C)c2c(=O)n1C | - | 23793 | - | - | -
CCC(=O)N1CCN(c2ccc(Cl)cc2NC(=O)c2ccc(Br)o2)CC1 | - | 22198 | - | - | -
COc1cc(-c2nnc(COc3ccc4ccccc4c3)o2)cc(OC)c1OC | - | 22472 | - | - | -
CC1(C)CC(NC(=O)C23CCC(C)(C(=O)C2=O)C3(C)C)CC(C)(C)N1 (stereo not given) | - | - | - | - | -
COc1ccc(CC(=O)N2CCN(C)CC2)cc1 | - | 16186 | - | - | -
COc1ccccc1N1C(=O)S/C(=C\c2ccc(C)s2)C1=O | . | . | . | . | -
CCCCCCCCC(=O)NNC(=O)c1c(O)c2ccccc2n(CC)c1=O | 39 | - | - | - | -
Cc1ccc(Cl)c(OCCCCN(C)Cc2ccccc2)c1 | - | 22668 | ? | - | -
O=C(OCc1cn([C@@H]2C[C@H](c3ccc(Cl)cc3)N(C(=O)C3CCCCC3)C[C@H]2O)nn1)c1ccccc1 | - | - | - | - | -
